PubChem BioAssay
Several values for one entry are separate records, joined by “and”; a condition that tells them apart may be missing. Equal entries are not always repeated. Activity calls are given as the source filed them.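 The calls were made as follows, unless noted: active = thallium flux through the channel raised or lowered by more than 3 SD from vehicle-only wells, actives on both sides; inactive = the rest.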

Key:
[1] = Cy5 fluorescence interference with SSB-bound oligo, artefact control for HCV NS3 helicase inhibitor project, biochemical, NIH Clinical Collection, E. coli SSB (AID 743268; call rule not given here)
[2] = tested on: Hepatitis C virus NS3 helicase; experiment: HCV NS3 helicase inhibitors, primary screen, biochemical, fluorescence polarization, NIH Clinical Collection (AID 743270; call rule not given here); settings: NS3 helicase binding to Cy5-dT15 DNA, stronger effect = higher value, concentration not given here
[3] = target: Single-stranded DNA-binding protein (Escherichia coli (strain K12)) (UniProt P0AGE0); experiment: E. coli SSB displacement from DNA, counter-screen for HCV NS3 helicase inhibitor project, biochemical, fluorescence polarization, NIH Clinical Collection (AID 743271; in the data active = inhibition above about 28%); settings: stronger effect = higher value, concentration not given here
[4] = fluorescence interference in NS3h assay format, artefact control for HCV NS3 helicase inhibitor project, biochemical, NIH Clinical Collection (AID 743272; call rule not given here;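 also: HCV NS3 helicase with a Cy5 labelled single stranded DNA probe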); settings: fluorescence interference counterscreen, stronger effect = lower value
[5] = target: 6-phosphogluconate dehydrogenase, decarboxylating (Homo sapiens) (UniProt P52209); experiment: 6PGD enzyme inhibitors, primary screen, biochemical, human, recombinant enzyme, NADPH absorbance (AID 1159550;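 active = at least 20% inhibition of 6-phosphogluconate dehydrogenase activity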); settings: recombinant 6PGD, NADPH absorbance 341 nm; at 10 µM; stronger effect = higher value
[6] = sensitizers of A549 cells to miR-34 induction, primary screen, imaging, A549 dox-inducible miR-34, nuclei and caspase counts (AID 1347080;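 active = compounds whose cell count with miR-34 switched on is under 0.7 times the count with it off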); settings: A549 miR-34 inducible, Hoechst nuclei count, 48 h
[7] = survival rescue of mitochondrial mutant cells in low glucose, primary screen, MELAS cybrids, Rieske KO mouse fibroblasts, CellTiter-Glo (AID 1508586;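 active = mean z-score across replicates of 1.96 or higher in either the MELAS or the Rieske mutant cell line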;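 also: z relative to plate mean and SD of compound and empty wells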)
[8] = target: NAD(+) hydrolase SARM1 (Homo sapiens) (UniProt Q6SZW1); experiment: SARM1 TIR NADase inhibitors, cell lysate, NAD-Glo luminescence (AID 1508614;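 active = compound whose remaining NAD level is above about 45 nM, limit read from the data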;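 also: higher remaining NAD means stronger inhibition of SARM1 NADase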); settings: SAM-TIR HEK293T lysate NADase, at 1 µM, stronger effect = higher value
[9] = target: Mitogen-activated protein kinase 7 (Homo sapiens) (UniProt Q13164); experiment: ERK5 transactivation activators in reporter cells, primary screen, cell-based, HTS (AID 1508626;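 active = luciferase signal above three times the same-plate solvent-only control wells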;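 also: luciferase driven by Gal4-ERK5 fusion binding five Gal4 sites before minimal TATA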); settings: HeLa Gal4-ERK5 transactivation, 18 h, at 5 µM, stronger effect = higher value
[10] = viability rescue of complex I mutant cybrids, primary screen, cell-based, galactose medium, ATP luminescence (AID 1645843;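 active = z-score of at least 1.8 in each of two replicates, scored against plate mean and spread of sample wells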;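 also: positive z means more ATP and so rescue of galactose-driven cybrid death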); settings: complex I mutant cybrid cells, 72 h, stronger effect = higher value
F380Y = experiment: modulators of BK channel variants, profiling panel, selectivity assay, cell-based, U2OS BacMam, thallium flux, beta subunits (AID 1259406); settings: at 30 µM;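 also: initial slope of Thallos dye fluorescence rise after thallium is added; log ratio against the mean of 0.3% DMSO vehicle wells on the same plate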
F380Y/beta2Delta = experiment: as above; settings: at 30 µM
[11] = target: Calcium-activated potassium channel subunit alpha-1 (Homo sapiens) + Leucine-rich repeat-containing protein 26 (Homo sapiens) (UniProt Q12791+Q2I0M4); experiment: as above; settings: F380Y/Slo1WT/gamma1, at 30 µM
R275C = experiment: as above; settings: at 30 µM
R275C/beta1 = experiment: as above; settings: at 30 µM
R275C/beta2Delta = experiment: as above; settings: at 30 µM
[12] = liver-stage malaria parasite growth inhibition, primary screen, cell-based, HepG2, luciferase luminescence, HepG2 viability (AID 624349; in the data active = parasite load remaining mostly below about 12%, no sharp cut-off; inactive = mostly above about 10%;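 also: 100% = mean of DMSO negative control wells on the same plate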); settings: P. berghei liver stage in HepG2, luciferase luminescence, concentration not given here; parasite load remaining: stronger effect = lower value; viability: measured here: HepG2 viability without parasites
[13] = modulation of C. elegans fzo-1 (AID 1259413; call rule not given here;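 also: fzo-1 mutant C. elegans worms in liquid wells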); settings: C. elegans fzo-1 modulator screen, mean read-out; stronger effect = higher value
[14] = differential killing of epithelial or mesenchymal cells, primary screen, imaging, PC-3E GFP, TEM4-18 mCherry, co-culture (AID 1345086;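 active = compounds killing one labelled cell type while sparing the other, by normalised counts and ratio limits, not self-fluorescent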;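 as to all read-outs here: cells exposed to compound for 72 h before imaging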;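 as to red/green cell ratio (normalised): normalised mesenchymal count divided by normalised epithelial count so high means epithelial killing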); settings: imaging cell counts, at 1 µM; for red/green cell ratio (normalised): actives lie on both sides, counts scaled to control wells, 1 = unselective
[15] = stronger effect = lower value, cell number ratio, induced over uninduced
[16] = measured here: relative caspase fold change +Dox/-Dox
[17] = measured here: total cells with miR-34 induction, stronger effect = lower value
[18] = measured here: total cells without miR-34 induction
[19] = MELAS cybrid survival, CellTiter-Glo 48 h, stronger effect = higher value
[20] = Rieske KO mouse fibroblast survival, CellTiter-Glo 72 h
[21] = measured here: epithelial PC-3E GFP cell survival
[22] = measured here: mesenchymal TEM4-18 mCherry cell survival

Chain of 6-phosphogluconate dehydrogenase, decarboxylating (Homo sapiens) (P52209 whole entry, looked up): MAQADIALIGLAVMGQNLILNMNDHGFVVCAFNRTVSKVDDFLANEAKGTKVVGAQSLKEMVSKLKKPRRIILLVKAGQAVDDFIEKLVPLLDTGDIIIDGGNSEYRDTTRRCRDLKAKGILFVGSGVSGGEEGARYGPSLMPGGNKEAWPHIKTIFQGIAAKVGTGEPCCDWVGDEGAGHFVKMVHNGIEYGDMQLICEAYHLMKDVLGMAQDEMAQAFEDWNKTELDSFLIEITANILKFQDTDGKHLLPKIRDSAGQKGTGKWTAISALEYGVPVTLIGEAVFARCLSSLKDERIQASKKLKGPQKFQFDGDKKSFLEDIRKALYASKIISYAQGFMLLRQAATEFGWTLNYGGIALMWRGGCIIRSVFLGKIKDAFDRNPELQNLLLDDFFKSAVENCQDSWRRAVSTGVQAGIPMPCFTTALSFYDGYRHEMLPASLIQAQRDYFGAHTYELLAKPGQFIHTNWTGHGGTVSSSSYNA
Chain of Calcium-activated potassium channel subunit alpha-1 (Homo sapiens) + Leucine-rich repeat-containing protein 26 (Homo sapiens) (Q2I0M4 whole entry, looked up, one chain of several): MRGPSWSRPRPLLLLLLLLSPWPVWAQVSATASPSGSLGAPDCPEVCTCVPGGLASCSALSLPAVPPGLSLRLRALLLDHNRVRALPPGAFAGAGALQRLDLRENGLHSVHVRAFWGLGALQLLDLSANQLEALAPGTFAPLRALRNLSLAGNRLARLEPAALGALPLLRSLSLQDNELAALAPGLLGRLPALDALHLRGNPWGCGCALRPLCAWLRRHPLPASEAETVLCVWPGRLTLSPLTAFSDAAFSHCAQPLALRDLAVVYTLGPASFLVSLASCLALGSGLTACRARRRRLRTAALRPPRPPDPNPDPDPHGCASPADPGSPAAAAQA
Chain of NAD(+) hydrolase SARM1 (Homo sapiens) (Q6SZW1 whole entry, looked up, the tested form may be a part): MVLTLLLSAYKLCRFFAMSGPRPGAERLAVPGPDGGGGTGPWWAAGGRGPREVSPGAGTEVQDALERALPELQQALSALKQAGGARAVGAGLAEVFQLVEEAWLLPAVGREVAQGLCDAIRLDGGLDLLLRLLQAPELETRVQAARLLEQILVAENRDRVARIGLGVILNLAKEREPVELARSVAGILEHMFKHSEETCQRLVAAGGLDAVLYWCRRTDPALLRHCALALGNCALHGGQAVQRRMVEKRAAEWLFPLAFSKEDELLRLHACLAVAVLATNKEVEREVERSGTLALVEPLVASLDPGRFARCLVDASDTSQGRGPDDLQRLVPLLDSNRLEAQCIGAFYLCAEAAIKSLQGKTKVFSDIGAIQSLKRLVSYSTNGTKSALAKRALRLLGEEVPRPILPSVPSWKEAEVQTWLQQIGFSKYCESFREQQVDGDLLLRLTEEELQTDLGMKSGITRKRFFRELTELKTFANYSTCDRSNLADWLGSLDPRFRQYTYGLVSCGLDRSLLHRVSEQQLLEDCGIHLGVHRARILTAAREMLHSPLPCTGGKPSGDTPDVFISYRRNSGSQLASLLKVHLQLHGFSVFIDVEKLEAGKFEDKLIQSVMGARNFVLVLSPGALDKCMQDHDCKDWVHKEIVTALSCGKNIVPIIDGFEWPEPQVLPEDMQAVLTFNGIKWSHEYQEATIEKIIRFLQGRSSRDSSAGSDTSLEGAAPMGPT
Chain of Mitogen-activated protein kinase 7 (Homo sapiens) (Q13164 whole entry, looked up, the tested form may be a part): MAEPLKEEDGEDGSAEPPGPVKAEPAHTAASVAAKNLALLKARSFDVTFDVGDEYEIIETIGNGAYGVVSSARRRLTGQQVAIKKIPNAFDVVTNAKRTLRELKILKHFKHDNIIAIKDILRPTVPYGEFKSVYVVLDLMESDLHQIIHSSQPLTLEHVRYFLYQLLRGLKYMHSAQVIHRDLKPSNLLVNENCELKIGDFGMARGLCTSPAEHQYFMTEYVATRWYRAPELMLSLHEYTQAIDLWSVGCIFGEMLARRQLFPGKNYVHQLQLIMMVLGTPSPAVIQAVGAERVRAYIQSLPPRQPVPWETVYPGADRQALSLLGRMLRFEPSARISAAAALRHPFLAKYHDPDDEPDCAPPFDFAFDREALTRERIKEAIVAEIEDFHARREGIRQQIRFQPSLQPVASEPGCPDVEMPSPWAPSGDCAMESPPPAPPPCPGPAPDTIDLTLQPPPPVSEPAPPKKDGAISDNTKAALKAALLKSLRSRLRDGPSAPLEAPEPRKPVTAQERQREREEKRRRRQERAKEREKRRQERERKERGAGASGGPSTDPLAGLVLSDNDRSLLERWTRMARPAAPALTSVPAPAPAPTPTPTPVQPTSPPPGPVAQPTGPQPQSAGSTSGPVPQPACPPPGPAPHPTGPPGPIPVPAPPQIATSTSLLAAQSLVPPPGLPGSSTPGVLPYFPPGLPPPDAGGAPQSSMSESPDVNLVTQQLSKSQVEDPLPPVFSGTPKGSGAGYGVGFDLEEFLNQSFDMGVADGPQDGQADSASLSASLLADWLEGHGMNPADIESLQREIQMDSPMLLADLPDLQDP

C#C[C@]1(O)CC[C@H]2[C@@H]3CCC4=CC(=O)CC[C@@H]4[C@H]3CC[C@@]21C
3.48 and 0.712 and 1.56: fold change [6, 16]
9490 and 9470 and 10100: cell count [6, 18]
0.0145 and -0.237: z-score [7, 20]
9410 and 9190 and 8090: cell count [6, 17]
inactive: fluorescence ratio [1] 0.96 | inhibition [2] 1.36% | inhibition [3] 3.34% | fluorescence ratio [4] 0.96 | inhibition [5] -1.74% | fold change [6, 15] 0.992 and 0.97 and 0.797 | z-score [7, 19] 0.108 and 0.243 | remaining NAD [8] 10 nM | luciferase signal [9] 48 AU | z-score [10] -0.71 and 0.54 | log fold change Tl+ flux (F380Y) 0.0234 | log fold change Tl+ flux (F380Y/beta2Delta) 0.0279 | log fold change Tl+ flux [11] 0.0181 | log fold change Tl+ flux (R275C) 0.0301 | log fold change Tl+ flux (R275C/beta1) 0.0324 | log fold change Tl+ flux (R275C/beta2Delta) 0.062

C=CC1=C(C(=O)O)N2C(=O)[C@@H](NC(=O)/C(=N\O)c3csc(N)n3)[C@H]2SC1 (stereo in doubt)
1.04: normalised cell number [14, 22]
inactive: parasite load remaining [12] 166% and 48.1% | inhibition [5] -2.05% | mean signal [13] 293 | red/green cell ratio (normalised) [14] 1.17 | fold change [6, 15] 0.92 | z-score [7, 19] -0.152 | remaining NAD [8] 10 nM | luciferase signal [9] 264 AU
87.7% and 99.2%: viability [12]
4.11: fold change [6, 16]
-0.423: z-score [7, 20]
13600: cell count [6, 18]
0.89: normalised cell number [14, 21]
12500: cell count [6, 17]

CC(=O)OCC(=O)[C@@]1(O)CC[C@H]2[C@@H]3CCC4=CC(=O)CC[C@]4(C)[C@H]3[C@@H](O)C[C@@]21C
7860 and 8520: cell count [6, 18]
130% and 68%: viability [12]
inactive: parasite load remaining [12] 82.4% and 26% | fluorescence ratio [1] 0.96 | inhibition [2] -0.45% | inhibition [3] 1.81% | fluorescence ratio [4] 0.96 | inhibition [5] 8.37% | fold change [6, 15] 0.933 and 0.77 | z-score [7, 19] 0.499 and 0.396 | remaining NAD [8] 10 nM | luciferase signal [9] 36 AU | z-score [10] -0.03 and 0.39 | log fold change Tl+ flux (F380Y) -0.0118 | log fold change Tl+ flux (F380Y/beta2Delta) 0.0163 | log fold change Tl+ flux [11] 0.0135 | log fold change Tl+ flux (R275C) -0.0512 | log fold change Tl+ flux (R275C/beta1) -0.0363 | log fold change Tl+ flux (R275C/beta2Delta) -0.0239
0.523 and 1.29: fold change [6, 16]
0.874 and 1.08: z-score [7, 20]
7330 and 6560: cell count [6, 17]

CN=C(N)NCCC[C@H](N)C(=O)O
inactive: parasite load remaining [12] 97.7% | fluorescence ratio [1] 0.99 | inhibition [2] -3.56% | inhibition [3] -2.41% | fluorescence ratio [4] 0.93 | inhibition [5] 3.01% and 12.6% | mean signal [13] 269 | red/green cell ratio (normalised) [14] 1.23 | fold change [6, 15] 0.994 and 0.867 | z-score [10] 0.22
9600 and 8960: cell count [6, 18]
0.95: normalised cell number [14, 22]
0.824 and 0.665: fold change [6, 16]
72.8%: viability [12]
9540 and 7760: cell count [6, 17]
0.78: normalised cell number [14, 21]

C[C@]12CC[C@@H]3c4ccc(O)cc4CC[C@H]3[C@@H]1CC[C@@H]2O
-0.193 and 1.1: z-score [7, 20]
inactive: fluorescence ratio [1] 1 | inhibition [2] 2.77% | inhibition [3] -0.87% | fluorescence ratio [4] 0.97 | inhibition [5] -7.69% | z-score [7, 19] 1.01 and 0.292 | remaining NAD [8] 10 nM | luciferase signal [9] 184 AU | z-score [10] 0.115 and -0.055 | log fold change Tl+ flux (F380Y) 0.0249 | log fold change Tl+ flux (F380Y/beta2Delta) -0.0581 | log fold change Tl+ flux [11] 0.072 | log fold change Tl+ flux (R275C) 0.021 | log fold change Tl+ flux (R275C/beta1) 0.0222 | log fold change Tl+ flux (R275C/beta2Delta) -0.0294

C[C@]12CC[C@@H](O)C[C@H]1CCc1ccccc12
1.09: normalised cell number [14, 21]
1.17: normalised cell number [14, 22]
inactive: inhibition [5] -3.83% | red/green cell ratio (normalised) [14] 1.08

CC(CCc1ccccc1)NCC(O)c1ccc(O)c(C(N)=O)c1 (stereo not given)
0.93: normalised cell number [14, 21]
1.24: normalised cell number [14, 22]
inactive: fluorescence ratio [1] 1.06 | inhibition [2] -2.27% | inhibition [3] -5.05% | fluorescence ratio [4] 1.02 | inhibition [5] 0.489% | mean signal [13] 243 | red/green cell ratio (normalised) [14] 1.34 | z-score [7, 19] -0.172 and 0.637 | remaining NAD [8] 10 nM | luciferase signal [9] 116 AU | z-score [10] -0.94 and 0.995 | log fold change Tl+ flux (F380Y) 0.0689 | log fold change Tl+ flux (F380Y/beta2Delta) 0.0329 | log fold change Tl+ flux [11] 0.00974 | log fold change Tl+ flux (R275C) -0.0121 | log fold change Tl+ flux (R275C/beta1) 0.0332 | log fold change Tl+ flux (R275C/beta2Delta) 0.0956
-0.173 and -0.159: z-score [7, 20]

CN1CCN(CC/C=C2/c3ccccc3Sc3ccc(S(=O)(=O)N(C)C)cc32)CC1
inactive: inhibition [5] 2.11% | mean signal [13] 215 | remaining NAD [8] 10 nM | luciferase signal [9] 108 AU

CC(=O)OCC(=O)[C@@]1(O)CC[C@H]2[C@@H]3C[C@H](C)C4=CC(=O)C=C[C@]4(C)[C@H]3[C@@H](O)C[C@@]21C
94.7%: viability [12]
8460: cell count [6, 18]
8310: cell count [6, 17]
inactive: parasite load remaining [12] 68.8% | fluorescence ratio [1] 0.98 | inhibition [2] -2.27% | inhibition [3] 0.29% | fluorescence ratio [4] 0.99 | inhibition [5] 6.5% | mean signal [13] 251 | fold change [6, 15] 0.982 | luciferase signal [9] 112 AU | z-score [10] -0.46 | log fold change Tl+ flux (F380Y) 0.0243 | log fold change Tl+ flux (F380Y/beta2Delta) 0.0726 | log fold change Tl+ flux [11] 0.0089 | log fold change Tl+ flux (R275C) 0.0193 | log fold change Tl+ flux (R275C/beta1) 0.0544 | log fold change Tl+ flux (R275C/beta2Delta) 0.0284
1.01: fold change [6, 16]

COc1cc(OC)c2c(OC)c(-c3ccc4c(c3)OCO4)c(=O)oc2c1
0.94: normalised cell number [14, 22]
0.92: normalised cell number [14, 21]
inactive: inhibition [5] -4.99% | red/green cell ratio (normalised) [14] 1.02

CC1NC(=O)NC1=O (stereo not given)
0.94: normalised cell number [14, 21]
0.79: normalised cell number [14, 22]
inactive: inhibition [5] -12% | red/green cell ratio (normalised) [14] 0.85
